# Unmarked numbers belong to inactive results. For some of these results: Entries with a potency or affinity are not part of this list. Active and inactive are the calls of the source. Unless noted, the rule behind the calls is not given here.
# How the values were obtained:
# [1] = antimalarial activity against Dd2 strain (AID 2302;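 active = growth inhibition above 50% at the single 2 µM test dose, taken to imply half-maximal potency below 2 µM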;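 note: 0% = DMSO untreated growth and 100% = chloroquine plus artemisinin killed control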); conditions: P. falciparum Dd2 in RBCs, LDH growth readout, 72 h; at 2 µM; hits give high values
# [2] = HepG2 cytotoxicity, primary screen, cytotoxicity control for P. falciparum antimalarial project, cell-based, ATP luminescence (AID 2303;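 active = inhibition above 50%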;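 note: 0% = DMSO wells and 100% = digitonin-killed cells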); conditions: HepG2 viability, 24-48 h, at 10 µM, hits give high values
# [3] = target: L-lactate dehydrogenase (Plasmodium falciparum (isolate CDC / Honduras)) (UniProt Q27743); assay: PfLDH activity inhibition – cell lysate, 3D7 strain, counter-screen for P. falciparum growth inhibition project (AID 2304);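 note: 0% = vehicle and 100% = reference inhibitor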; conditions: P. falciparum 3D7 crude extract, LDH APAD/NBT absorbance; at 2 µM; hits give high values
# L-lactate dehydrogenase (Plasmodium falciparum (isolate CDC / Honduras)), sequence (Q27743 whole entry, looked up): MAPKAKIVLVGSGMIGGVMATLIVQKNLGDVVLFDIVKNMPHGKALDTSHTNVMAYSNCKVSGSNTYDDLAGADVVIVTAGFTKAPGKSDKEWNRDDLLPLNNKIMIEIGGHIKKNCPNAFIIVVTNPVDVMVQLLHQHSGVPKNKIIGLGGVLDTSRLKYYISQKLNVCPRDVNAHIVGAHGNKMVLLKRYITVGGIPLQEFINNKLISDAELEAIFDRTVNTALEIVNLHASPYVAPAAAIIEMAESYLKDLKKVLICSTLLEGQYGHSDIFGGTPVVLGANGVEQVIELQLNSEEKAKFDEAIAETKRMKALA
# [4] = inhibition of 3D7 malaria parasite growth – strain 3D7 (AID 2306);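 note: 0% = DMSO wells and 100% = chloroquine plus artemisinin control wells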; conditions: P. falciparum 3D7 erythrocytic growth, LDH absorbance, 72 h; at 2 µM; hits give high values
# [5] = target: Calcium-dependent protein kinase 1 (Plasmodium falciparum (isolate 3D7)) (UniProt P62344); assay: PfCDPK1 kinase inhibitors, biochemical, TCAMS library (AID 1159585; cut-off not given, nearly all actives have IC50 up to about 0.98 µM;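 note: inhibitors leave more ATP so luminescence rises with inhibition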); conditions: recombinant PfCDPK1, Kinase-Glo ATP depletion luminescence
# Calcium-dependent protein kinase 1 (Plasmodium falciparum (isolate 3D7)), sequence (P62344 whole entry, looked up): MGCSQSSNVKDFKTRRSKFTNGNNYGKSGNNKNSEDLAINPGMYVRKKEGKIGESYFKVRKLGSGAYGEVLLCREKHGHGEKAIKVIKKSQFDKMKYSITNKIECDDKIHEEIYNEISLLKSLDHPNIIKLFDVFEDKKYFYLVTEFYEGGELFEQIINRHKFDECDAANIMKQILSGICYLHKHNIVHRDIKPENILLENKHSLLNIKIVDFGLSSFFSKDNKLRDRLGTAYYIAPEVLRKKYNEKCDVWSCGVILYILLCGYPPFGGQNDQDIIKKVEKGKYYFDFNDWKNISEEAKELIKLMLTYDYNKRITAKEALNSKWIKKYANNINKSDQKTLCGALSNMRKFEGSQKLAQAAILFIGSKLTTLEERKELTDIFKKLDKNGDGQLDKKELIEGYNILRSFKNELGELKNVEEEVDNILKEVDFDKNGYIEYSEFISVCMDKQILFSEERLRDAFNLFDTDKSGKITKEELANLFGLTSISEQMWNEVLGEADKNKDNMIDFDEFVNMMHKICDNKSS
# [6] = target: Plasmodium falciparum protein kinase 6 (PK6, PF3D7_1337100) (UniProt Q8IDW1); assay: PfPK6 kinase inhibitors, biochemical, TCAMS library (AID 1159586); conditions: recombinant PfPK6, Kinase-Glo ATP depletion luminescence
# Plasmodium falciparum protein kinase 6 (PK6, PF3D7_1337100), sequence (Q8IDW1 1-305): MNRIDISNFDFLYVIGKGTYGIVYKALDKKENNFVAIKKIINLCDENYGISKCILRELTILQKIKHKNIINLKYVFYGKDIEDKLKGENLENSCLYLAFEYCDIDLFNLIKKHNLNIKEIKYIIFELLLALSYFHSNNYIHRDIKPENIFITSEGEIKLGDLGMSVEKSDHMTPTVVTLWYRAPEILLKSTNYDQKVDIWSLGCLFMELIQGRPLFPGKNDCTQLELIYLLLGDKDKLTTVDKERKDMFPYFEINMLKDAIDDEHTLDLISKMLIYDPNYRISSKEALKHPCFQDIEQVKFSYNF
# [7] = target: Protein kinase 7 (PK7), Plasmodium falciparum 3D7 (PF3D7_0213400) (UniProt Q7YTF7); assay: inhibition of Plasmodium PK7 catalytic activity – biochemical, TCAMS antimalarial set, Kinase-Glo luminescence (AID 1159587); conditions: recombinant PfPK7, Kinase-Glo ATP depletion luminescence
# Protein kinase 7 (PK7), Plasmodium falciparum 3D7 (PF3D7_0213400), sequence (Q7YTF7 1-343): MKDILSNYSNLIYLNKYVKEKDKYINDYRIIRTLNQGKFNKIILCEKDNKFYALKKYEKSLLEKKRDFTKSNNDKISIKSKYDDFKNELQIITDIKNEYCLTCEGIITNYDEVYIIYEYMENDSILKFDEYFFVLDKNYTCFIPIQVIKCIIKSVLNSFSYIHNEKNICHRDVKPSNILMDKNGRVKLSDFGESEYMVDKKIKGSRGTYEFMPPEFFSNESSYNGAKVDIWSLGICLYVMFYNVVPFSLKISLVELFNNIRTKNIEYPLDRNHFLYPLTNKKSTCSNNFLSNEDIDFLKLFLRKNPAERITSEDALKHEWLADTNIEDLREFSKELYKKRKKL
# [8] = target: Calcium-dependent protein kinase 4 (Plasmodium falciparum (isolate 3D7)) (UniProt Q8IBS5); assay: PfCDPK4 kinase inhibitors, biochemical, TCAMS library (AID 1159588; cut-off not given, nearly all actives have IC50 up to about 0.91 µM); conditions: recombinant PfCDPK4, Kinase-Glo ATP depletion luminescence
# Calcium-dependent protein kinase 4 (Plasmodium falciparum (isolate 3D7)), sequence (Q8IBS5 whole entry, looked up): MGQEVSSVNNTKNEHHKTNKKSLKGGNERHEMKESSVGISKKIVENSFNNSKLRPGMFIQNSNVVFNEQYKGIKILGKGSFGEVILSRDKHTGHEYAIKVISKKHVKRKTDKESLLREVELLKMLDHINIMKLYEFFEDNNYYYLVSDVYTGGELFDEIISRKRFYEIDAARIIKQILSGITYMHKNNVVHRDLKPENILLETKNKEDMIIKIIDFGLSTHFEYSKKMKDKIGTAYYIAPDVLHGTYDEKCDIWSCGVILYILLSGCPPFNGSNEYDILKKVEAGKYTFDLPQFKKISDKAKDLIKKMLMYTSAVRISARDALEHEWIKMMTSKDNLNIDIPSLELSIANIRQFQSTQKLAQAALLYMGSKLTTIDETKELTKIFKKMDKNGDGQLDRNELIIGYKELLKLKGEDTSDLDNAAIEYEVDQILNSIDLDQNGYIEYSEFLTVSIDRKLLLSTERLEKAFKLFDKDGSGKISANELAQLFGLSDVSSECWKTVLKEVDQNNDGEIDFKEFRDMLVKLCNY
SMILES,growth inhibition [1],inhibition [2],inhibition [3] [%],growth inhibition [4],outcome [5],outcome [6],outcome [7],outcome [8]
CCc1cc(Br)c(CNCCCNc2cc(=O)c3ccccc3[nH]2)s1,45%,6%,-10,90% (active),inactive,inactive,inactive,inactive
CCCCCCOc1ccc(C(=O)NCCCC2CCCN(CCCCCNC(=O)C=Cc3ccc(Cl)c(Cl)c3)C2)cc1 (stereo not drawn),12%,20%,2,96% (active),inactive,inactive,inactive,inactive
Cc1cc(-c2ccc(CNC3Cc4ccccc4C3)cc2)ccc1S(=O)(=O)NCCN1CCCC1,73% (active),99% (active),0,101% (active),inactive,inactive,inactive,inactive
c1ccc(CN2CCN(CCNc3c4ccccc4nc4ccccc34)CC2)cc1,97% (active),44%,9,100% (active),inactive,inactive,inactive,inactive
Cc1cc(NCCC(=O)Nc2ccccc2)nc(NCc2ccccc2C)n1,57% (active),6%,-1,100% (active),inactive,inactive,inactive,inactive
COc1ccc(-c2ccc3c(-c4cccc(S(C)(=O)=O)c4)cnc(N)c3c2)cc1,12%,41%,2,89% (active),inactive,inactive,inactive,inactive
Cc1nnc2c(NC(=O)NC3CCCC3)cc3cc(-c4ccc(CN5CCCCC5)cc4)ccc3n12,93% (active),100% (active),-3,99% (active),inactive,inactive,inactive,inactive
COCc1ccccc1C(=O)NCCOc1cc(C)cc(C)c1,95% (active),26%,5,96% (active),inactive,inactive,inactive,inactive
O=C(Nc1ccc(C(F)(F)F)cc1)c1ccc(S(=O)(=O)NC2CCCN(CC3CCCCC3)C2)cc1 (stereo not drawn),-1%,45%,-5,99% (active),inactive,inactive,inactive,inactive
O=C(Nc1ccc(-c2cccc(-c3nc4ccc(C(F)(F)F)cc4[nH]3)c2)cc1)c1ccncc1,23%,63% (active),-4,101% (active),inactive,inactive,inactive,inactive
O=C(Nc1ccc(Cn2nc(Cl)c(N3CCCNCC3)cc2=O)cc1)Nc1ccc(-c2ccccc2)cc1,36%,89% (active),1,87% (active),inactive,inactive,inactive,inactive
CCOC(=O)Cc1nc(N)c(C(=O)OCC)[nH]1,24%,2%,-1,94% (active),inactive,inactive,inactive,inactive
CCOC(=O)c1sc(C(C)Nc2ccccc2)nc1-c1ccccc1 (stereo not drawn),91% (active),-8%,5,95% (active),inactive,inactive,inactive,inactive
CC1CCN(CC[C@H]2CCCN2S(=O)(=O)c2cccc(NC(=O)c3ccc(-c4ccccc4)cc3)c2)CC1,36%,38%,-6,87% (active),inactive,inactive,inactive,inactive
CCCN(CC1CC1)c1ncc(-c2cccc(CNCCC3CCCN3C)c2)cn1 (stereo not drawn),43%,77% (active),7,98% (active),inactive,inactive,inactive,inactive
CCOC(=O)NCCSC(C)(C)[C@H](NC(=O)[C@H](Cc1cc2ccccc2s1)[C@H](CC)N(O)C=O)C(=O)Nc1nccs1,98% (active),11%,1,98% (active),inactive,inactive,inactive,inactive
NC(=O)c1cccc(CNC(=O)NC[C@H]2CN(Cc3ccc(Cl)c(Cl)c3)CCO2)c1,65% (active),-3%,1,98% (active),inactive,inactive,inactive,inactive
CCOc1cc(C(=O)N[C@@H](Cc2ccccc2)[C@H](O)CNC(C)(C)c2cccc(OC)c2)cc(N2CCCS2(=O)=O)c1,99% (active),-5%,-3,99% (active),inactive,inactive,inactive,inactive
CCN(CCCN1CCCCC1)c1cc(C)nc(Nc2ccc(C(C)C)cc2)n1,51% (active),34%,2,100% (active),inactive,inactive,inactive,inactive
CCOc1c(C)cc(C(F)(F)F)cc1CNCCCNc1cc(=O)c2ccccc2[nH]1,1%,-1%,-7,97% (active),inactive,inactive,inactive,inactive
COc1cccc(CNC(=O)NC2CCN(c3ccnc(Nc4ccc(F)cc4)n3)C2)c1 (stereo not drawn),64% (active),20%,-7,94% (active),inactive,inactive,inactive,inactive

SMILES,growth inhibition [1],inhibition [2],inhibition [3] [%],growth inhibition [4],outcome [5],outcome [6],outcome [7],outcome [8]
COCCCn1c(=N)c(C(=O)NCCc2ccc(OC)cc2)cc2c(=O)n3cccc(C)c3nc21,33%,18%,-1,95% (active),inactive,inactive,inactive,inactive
Cc1cc(C(=O)NC2CCN(Cc3ccccc3)CC2)ccc1-c1nc2ccc(C(F)(F)F)cc2[nH]1,2%,19%,-1,95% (active),inactive,inactive,inactive,inactive
CC(C)Cn1cc(C2CCN(CCN3CCC(CNC(=O)c4ccc(-c5ccc(C#N)cc5)cc4)CC3)CC2)c2ccccc21,98% (active),28%,8,100% (active),inactive,inactive,inactive,inactive
CC(C)c1sc(N2CCCCC2)nc1C(=O)Nc1ccc(F)cc1C(F)(F)F,98% (active),-1%,0,100% (active),inactive,inactive,inactive,inactive
COCC(=O)N(Cc1ccccc1-c1cccc(CNCc2ccc3c(c2)OCO3)c1)C1CCN(Cc2ccccc2)CC1,72% (active),33%,-1,94% (active),inactive,inactive,inactive,inactive
CCC(=O)c1ccc(-c2ccc(=O)n(CC(=O)N(CCN(CC)CC)Cc3ccc(-c4ccc(C(F)(F)F)cc4)cc3)n2)cc1,67% (active),91% (active),-7,98% (active),inactive,inactive,inactive,inactive
N=c1c2c(n(Cc3cccc(Cl)c3)c3c1CCC3)CCCC2,86% (active),-5%,-1,97% (active),inactive,inactive,inactive,inactive
CN(C)CCNCc1ccc(-c2cccc(-c3nc4ccccc4[nH]3)c2)cc1,63% (active),31%,6,101% (active),inactive,inactive,inactive,inactive
COc1cccc(NC(=O)[C@H](C(C)C)n2c(=O)[nH]c3ccccc3c2=O)c1,100% (active),-1%,-1,101% (active),inactive,inactive,inactive,inactive
O=C(NCCCCN1CCC(O)(c2ccc(Cl)cc2)CC1)c1ccc(Br)cc1,48%,41%,4,82% (active),inactive,inactive,inactive,inactive
Clc1ccc(CNc2nc(NCCc3cnc[nH]3)nc(Nc3ccc4c(c3)OCO4)n2)cc1,6%,8%,-2,84% (active),inactive,inactive,inactive,inactive
Cc1cc2[nH]c(-c3ccc(C(=O)NCCCN4CCN(c5cccc(Cl)c5)CC4)cc3F)nc2cc1Cl,79% (active),-2%,5,99% (active),inactive,inactive,inactive,inactive
CC1CCN(C(=O)[C@H](Cc2c[nH]c3ccccc23)NS(=O)(=O)c2ccc(Cl)cc2)CC1,99% (active),-6%,0,100% (active),inactive,inactive,inactive,inactive
O=C(Nc1ccc2c(c1)OCCO2)c1cc(-c2cccnc2)nc2ccc(Cl)cc12,27%,2%,-1,95% (active),inactive,inactive,inactive,inactive
Nc1ncc(-c2ccsc2)cc1-c1nc2ccccc2[nH]1,8%,33%,-2,99% (active),inactive,inactive,inactive,inactive
CCOC(=O)c1cc(=O)c2ccc(OCC#N)cc2o1,86% (active),2%,-6,88% (active),inactive,inactive,inactive,inactive
CO/C(=C\C=C\c1cc2cc(Cl)c(Cl)cc2[nH]1)C(=O)NCCCNCCN(C)c1ccccc1,55% (active),33%,2,100% (active),inactive,inactive,inactive,inactive
COc1ccc(C2CCN(C#N)C2)cc1OC1CCCC1 (stereo not drawn),97% (active),9%,2,102% (active),inactive,inactive,inactive,inactive
O=C(Nc1ccc(Cl)cc1)Nc1ccc(-c2csc(-c3nc4ccccc4[nH]3)c2)cc1,40%,59% (active),-4,90% (active),inactive,inactive,inactive,inactive
CC1(C)OC[C@]2(C)[C@@H](CC[C@]3(C)C4=CC(=O)CCC4CC[C@@H]23)O1 (stereo partly drawn),95% (active),-2%,1,97% (active),inactive,inactive,inactive,inactive
